Consider one molecule from PubChem BioAssay (NCATS).

The target of test [1] is D(1A) dopamine receptor (Homo sapiens) (UniProt P21728). Kind of test: HTS Assay for Allosteric Agonists of the Human D1 Dopamine Receptor: Primary Screen for Antagonists (AID 488983).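 Note: calcium flux response to an EC80 dopamine challenge measured with no-wash dye; % is set by controls: 0 for no effect and ±100 for the full control effect; nearly all actives have a fitted effect of over 65% in size.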 A digest of the protocol: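 Calcium flux readout, no-wash dye, inducible HEK293 T-REx D1 line (force-coupled). Compound added after 10 s baseline, 180 s kinetic read; then dopamine at EC80, further 180 s read.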
Chain of D(1A) dopamine receptor (Homo sapiens) (P21728 whole entry, looked up): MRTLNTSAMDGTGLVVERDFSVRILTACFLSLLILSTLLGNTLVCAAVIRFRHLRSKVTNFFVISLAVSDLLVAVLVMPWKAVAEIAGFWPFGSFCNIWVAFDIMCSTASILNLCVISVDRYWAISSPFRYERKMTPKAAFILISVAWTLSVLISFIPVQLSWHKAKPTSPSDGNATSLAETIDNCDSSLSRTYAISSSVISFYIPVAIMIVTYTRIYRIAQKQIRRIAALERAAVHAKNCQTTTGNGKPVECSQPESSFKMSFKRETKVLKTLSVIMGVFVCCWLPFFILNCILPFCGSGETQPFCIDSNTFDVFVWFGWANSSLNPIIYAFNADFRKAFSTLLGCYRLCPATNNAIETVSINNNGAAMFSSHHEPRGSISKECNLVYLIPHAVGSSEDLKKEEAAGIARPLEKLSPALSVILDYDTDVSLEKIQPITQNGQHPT

Test [2] is described as follows: Validation screen for small molecules that induce genotoxicity in human embryonic kidney (HEK293T) cells expressing luciferase-tagged ELG1 (AID 493106). Note: potency is the fitted concentration of half-maximal effect. In outline: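 qHTS format; 2,000 HEK293T ELG1-luc cells/well; 23 nL compound via pin tool; 16 hr, 37 °C/5% CO2; ONE-Glo, 30 min RT; luminescence read.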
The target in test [3] is ATPase family AAA domain-containing protein 5 (Homo sapiens) (UniProt Q96QE3). The experiment in a line: Validation screen for small molecules that inhibit ELG1-dependent DNA repair in human embryonic kidney (HEK293T) cells expressing luciferase-tagged ELG1 (AID 493107).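 Note: cells co-treated with the DNA-damaging agent 5-fluorouridine alongside compound; series mostly up to about 46 µM; % is set by controls: 0 for no effect and ±100 for the full control effect; inhibitors lower the ELG1-luciferase luminescence signal; nearly all actives have a fitted effect of over 70% in size.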 In outline:
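ELG1-luciferase HEK293T reporter; 5-fluorouridine + compound/DMSO, 16 hr, 37 °C, 5% CO2; ONE-Glo 30 min RT; luminescence read, qHTS format.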

Test [4] has as its target Thyrotropin-releasing hormone receptor (Homo sapiens) (UniProt P34981). Kind of test: qHTS for Small Molecule Agonists and Allosteric Enhancers of Human TRH Receptor: Validation Screen for Agonists (AID 493127;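 active = calcium activation more than 3 SD above the typical response in the agonist read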;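 note: intracellular calcium rise by fluo-8 fluorescence before TRH EC20 addition; 0% is about no effect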). Particulars: TRH receptor agonist cell assay; at 2 µM; stronger effect = higher value. A digest of the protocol:
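Read-out: intracellular calcium release measured kinetically by FDSS (fluo-8, ex 480/em 530 nm), 1 reading/s after a 10-cycle baseline. TRHR cells, 2000/well, cultured 18 h at 33.5C, dye-loaded at room temp. Compound-evoked positive calcium signal flags agonists.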

Test [5] is described as follows: Nrf2 qHTS screen for inhibitors: Validation (AID 493153; active = well fitted inhibition curve with a large enough effect in the main read-out, with a control signal flat, not every such curve was filed as active). Particulars: viability change: measured here: cytotoxicity max response. In outline:
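Concentration-response test in A549 ARE_Fluc reporter cells (5% FBS OPTI-MEM), compound exposure 18-24 h at 37°C, 5% CO2. Cell viability measured first by CellTiter-Fluor fluorescence; ARE-driven luciferase luminescence then measured as Nrf2 activity.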

The nature of test [6]: qHTS for Inhibitors of Cell Surface uPA Generation: Validation Assay (AID 493164).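 Note: RAW 264.7 macrophage cells exposed to compound for 18 h; 0% is about no effect.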 In outline: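 Compounds are titrated over seven points (2.45 nM–38.3 uM final) onto pre-plated RAW 264.7 cells and incubated for 18 h. Retained intracellular ATP, measured with ATP-Lite, indicates blocked lethal factor entry.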
Background: qHTS replaces the single test concentration by a dilution series.

Test [7] has as its target Galactokinase (Homo sapiens) (UniProt P51570). The experiment in a line: qHTS Validation Assay for Inhibitors of Human Galactokinase (GALK) (AID 493189). Note: 0% is about no effect. A digest of the protocol:
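Inhibition was measured as remaining ATP, detected by luciferase luminescence after a 1 h room-temperature reaction. Final conditions: 5 nM GALK, 100 uM galactose, 35 uM ATP, pH 8.0 HEPES buffer.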

Test [8] concerns the target Peptidyl-prolyl cis-trans isomerase NIMA-interacting 1 (Homo sapiens) (UniProt Q13526). The experiment in a line: qHTS Validation Assay to Find Inhibitors of Pin1 (AID 504536; active = well fitted inhibition curve with a large enough effect in the polarisation, with a control signal flat, not every such curve was filed as active; the % refers to the polarisation;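 note: 0% = full Pin1 enzyme wells and -100% = no-enzyme wells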). In outline:
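Fluorescence polarization competition: compounds (titration) displace HiFluor-488-labeled Pin1-1b peptide from Pin1 (0.3 uM final) in pH 7.5 HEPES buffer with DTT, 10 min at room temperature; %Activity normalized to no-enzyme wells, curves fitted.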

Test [9] concerns the target Phosphoglycerate kinase, glycosomal (Trypanosoma brucei brucei) (UniProt P07378). The experiment in a line: qHTS Validation Assay to Find Inhibitors of Phosphoglycerate Kinase (AID 504547).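 Note: control wells lack PGK and mark full inhibition.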 In outline: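 In TEA buffer (100mM, pH 7.6) containing 5mM MgCl2 and 0.01% Tween-20, the GAPDH-coupled PGK reaction proceeded for 60 minutes at room temperature before a single luminescence reading using Kinase-Glo Plus.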

Test [10] has as its target phosphoglycerate mutase (Leishmania major) (UniProt Q4Q090). The experiment in a line: qHTS Validation Assay to Find Inhibitors of Phosphoglycerate Mutase (AID 504548).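 Note: end-point luminescence from Kinase-GloPlus after the PGAM reaction; series mostly up to about 58 µM; % is set by controls: 0 for no effect and ±100 for the full control effect.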 A digest of the protocol:
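Inhibition of L. major PGAM was assessed by Kinase-GloPlus luminescence following a 45-minute room-temperature reaction with enzyme at 1.25nM final.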

The target in test [11] is Ubiquitin carboxyl-terminal hydrolase 1 (Homo sapiens) (UniProt O94782). Kind of test: Inhibitors of USP1/UAF1: Pilot qHTS (AID 504865).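 Note: rhodamine fluorescence freed from ubiquitin-rhodamine substrate followed over time; top concentration of the series differs between compounds; % is set by controls: 0 for no effect and ±100 for the full control effect; nearly all actives have a fitted effect of over 35% in size.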 In outline:
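Deubiquitinase activity followed as kinetic rhodamine fluorescence release from 150 nM Ub-Rho. 1 nM USP1/UAF1 with compound, after 15 min room-temperature preincubation, in HEPES pH 7.8 buffer containing TCEP, EDTA, BSA and Tween-20.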

Test [12] deals with Voltage-gated inwardly rectifying potassium channel KCNH2 (Homo sapiens) (UniProt Q12809). Kind of test: qHTS Assay for Small Molecule Inhibitors of the Human hERG Channel Activity (AID 588834).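 Note: top concentration of the series differs between compounds; % is set by controls: 0 for no effect and ±100 for the full control effect; lower thallium flux fluorescence means stronger hERG block; nearly all actives have a fitted effect of over 50% in size.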 In outline: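 hERG block measured as reduced thallium-dye (FluxOR) fluorescence after stimulation buffer addition, read over 2 min. Cells were hERG-BacMam-transduced U2OS exposed to compound ~10 min […]; concentration-response fitted with Hill equation for AC50.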

For test [13], the target named is Glutaminase kidney isoform, mitochondrial (Homo sapiens) (UniProt O94925). Kind of test: qHTS for Inhibitors of Glutaminase (GLS): LOPAC Validation (AID 624146). Note: potency is the fitted concentration of half-maximal effect; nearly all actives have a fitted effect of over 60% in size. In outline:
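Read-out is an Amplex red fluorescence increase coupled through glutamate oxidase and HRP, measured before and after 30 min room-temperature incubation. hKGA is in 45 mM KH2PO4 (pH 8.2) with 0.02% Tween-20; glutamine added as 1mM solution.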

Test [14] in a line: qHTS of Trypanosoma Brucei Inhibitors: LOPAC Validation (AID 624147). Note: 0% is about no effect. In outline: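 Luminescent Kinase-Glo Plus end-point after 45 min room-temperature reaction of T. brucei pyruvate kinase started with 130 uM ADP (final). Buffer TEA 50 mM pH 7.2 with KCl, MgCl2, BSA, Tween-20; titration-based qHTS with fitted concentration-effect curves.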
Test [15] has as its target Glucagon-like peptide 1 receptor (Homo sapiens) (UniProt P43220). The experiment in a line: qHTS of GLP-1 Receptor Agonists: LOPAC Validation (AID 624148).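 Note: 0% is about no effect; higher luminescence signal means agonism.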 In outline: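 HEK293 cells stably co-expressing a cAMP-responsive luciferase reporter and a hypersensitive GLP-1R were plated 12 h at 37 °C and exposed to compounds for 4-6 hr at 37 °C, 5% CO2. Luminescence was read 12 min after adding detection reagent.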

The nature of test [16]: qHTS of Nrf2 Activators: LOPAC Validation (AID 624149). Note: 0% is about no effect. A digest of the protocol: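 AREc32_Fluc cells, 1000/well, OPTI-MEM + 5% FBS, o/n 37 deg C 5% CO2; compound pin-transfer, 24 hr 37 deg C; Steady-Glo 30 min RT, luminescence read.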
A short description of test [17]: HTS Assay for Allosteric Antagonists of the Human D2 Dopamine Receptor: Hit Validation in HTRF (AID 624455). Note: % is set by controls: 0 for no effect and ±100 for the full control effect. A digest of the protocol:
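HTRF read-out; cells stably expressing D1 receptor; hits scored for inhibition of D1-mediated response. Primary screen: calcium flux, force-coupled inducible Hek293 Trex D2 line, antagonism vs EC80 dopamine.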

The target in test [18] is Arylsulfatase A (Homo sapiens) (UniProt P15289). Kind of test: qHTS screen for enhancers of Arylsulfatase A (ASA1): LOPAC Validation Assay (AID 720538). Note: 0% is about no effect. A digest of the protocol: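 Enhancer assay in patient-derived MLD fibroblasts carrying ASA-I179S: 48 h compound exposure at 37 C, then 14 h room-temperature pNCS turnover (0.5 mM final) in lysis buffer. Read by fluorescence at 525/598 nm after NaOH stop.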
Chain of Arylsulfatase A (Homo sapiens) (P15289 whole entry, looked up): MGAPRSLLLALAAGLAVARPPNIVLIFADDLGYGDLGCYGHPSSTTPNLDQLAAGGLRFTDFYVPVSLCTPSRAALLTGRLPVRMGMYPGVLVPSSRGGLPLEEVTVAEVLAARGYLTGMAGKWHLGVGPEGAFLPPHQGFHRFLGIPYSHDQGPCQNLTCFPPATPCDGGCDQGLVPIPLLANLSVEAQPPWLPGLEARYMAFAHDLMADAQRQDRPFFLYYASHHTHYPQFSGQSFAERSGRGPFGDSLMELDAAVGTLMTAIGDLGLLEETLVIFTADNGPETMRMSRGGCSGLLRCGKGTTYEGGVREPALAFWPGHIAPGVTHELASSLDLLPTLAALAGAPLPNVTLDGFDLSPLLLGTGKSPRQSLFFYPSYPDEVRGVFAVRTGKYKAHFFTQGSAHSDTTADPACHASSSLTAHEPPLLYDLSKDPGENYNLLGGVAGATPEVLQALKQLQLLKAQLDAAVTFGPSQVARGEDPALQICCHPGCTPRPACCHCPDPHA

Molecules are shown by their SMILES. Records with an inconclusive call do not appear. Active and inactive are the calls of the source. Unless noted, calls come from the whole dose curve; as a rule, active = well fitted curve in the direction sought with a large enough effect; inconclusive = small, poorly fitted or top-dose-only effect, or another doubt; inactive = no such curve, though single readings can be large; an effect the other way counts as inactive or inconclusive.

Chain of Glucagon-like peptide 1 receptor (Homo sapiens) (P43220 whole entry, looked up): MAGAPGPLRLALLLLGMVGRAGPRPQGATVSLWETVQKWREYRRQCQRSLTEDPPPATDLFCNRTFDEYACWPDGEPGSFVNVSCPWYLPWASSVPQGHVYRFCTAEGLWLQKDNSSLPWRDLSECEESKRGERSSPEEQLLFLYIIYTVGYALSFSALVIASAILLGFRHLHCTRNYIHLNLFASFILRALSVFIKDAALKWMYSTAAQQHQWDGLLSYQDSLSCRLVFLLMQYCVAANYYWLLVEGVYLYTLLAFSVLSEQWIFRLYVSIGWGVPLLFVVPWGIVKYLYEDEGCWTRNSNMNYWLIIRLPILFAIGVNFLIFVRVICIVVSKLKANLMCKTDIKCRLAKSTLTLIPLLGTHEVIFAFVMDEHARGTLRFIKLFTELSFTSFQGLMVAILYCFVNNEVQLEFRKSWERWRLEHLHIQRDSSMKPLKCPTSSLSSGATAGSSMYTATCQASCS
Chain of Phosphoglycerate kinase, glycosomal (Trypanosoma brucei brucei) (P07378 whole entry, looked up): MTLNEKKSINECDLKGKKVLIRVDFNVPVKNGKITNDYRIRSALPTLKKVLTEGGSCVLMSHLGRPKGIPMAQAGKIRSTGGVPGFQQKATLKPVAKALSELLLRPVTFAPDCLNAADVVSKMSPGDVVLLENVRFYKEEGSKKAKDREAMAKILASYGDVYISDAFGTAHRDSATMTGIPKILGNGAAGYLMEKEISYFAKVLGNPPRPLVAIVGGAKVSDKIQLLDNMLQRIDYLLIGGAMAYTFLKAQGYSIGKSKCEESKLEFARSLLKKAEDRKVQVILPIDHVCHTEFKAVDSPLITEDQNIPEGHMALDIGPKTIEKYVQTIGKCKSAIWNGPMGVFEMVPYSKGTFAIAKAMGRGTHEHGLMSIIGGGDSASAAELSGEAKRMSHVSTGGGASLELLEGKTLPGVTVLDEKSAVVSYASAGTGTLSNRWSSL
Chain of Ubiquitin carboxyl-terminal hydrolase 1 (Homo sapiens) (O94782 whole entry, looked up): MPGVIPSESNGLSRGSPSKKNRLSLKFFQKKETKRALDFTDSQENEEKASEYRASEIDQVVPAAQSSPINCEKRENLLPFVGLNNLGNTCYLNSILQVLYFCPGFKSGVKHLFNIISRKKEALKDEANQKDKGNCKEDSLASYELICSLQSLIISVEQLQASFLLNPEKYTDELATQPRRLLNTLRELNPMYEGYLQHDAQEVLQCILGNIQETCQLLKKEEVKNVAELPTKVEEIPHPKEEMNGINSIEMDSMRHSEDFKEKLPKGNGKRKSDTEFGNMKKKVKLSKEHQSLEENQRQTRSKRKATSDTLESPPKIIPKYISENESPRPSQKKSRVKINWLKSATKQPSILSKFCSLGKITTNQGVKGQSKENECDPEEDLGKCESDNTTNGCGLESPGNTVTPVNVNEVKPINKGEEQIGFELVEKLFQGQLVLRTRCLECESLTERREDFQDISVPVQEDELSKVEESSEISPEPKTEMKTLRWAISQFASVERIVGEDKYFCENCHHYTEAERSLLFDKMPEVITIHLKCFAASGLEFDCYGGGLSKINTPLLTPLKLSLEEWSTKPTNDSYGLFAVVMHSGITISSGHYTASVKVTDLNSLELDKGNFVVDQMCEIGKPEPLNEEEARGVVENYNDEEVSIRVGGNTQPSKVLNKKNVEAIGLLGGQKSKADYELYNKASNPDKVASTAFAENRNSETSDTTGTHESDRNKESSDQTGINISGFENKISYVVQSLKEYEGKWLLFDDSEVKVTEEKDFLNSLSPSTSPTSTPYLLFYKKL
Chain of Galactokinase (Homo sapiens) (P51570 whole entry, looked up): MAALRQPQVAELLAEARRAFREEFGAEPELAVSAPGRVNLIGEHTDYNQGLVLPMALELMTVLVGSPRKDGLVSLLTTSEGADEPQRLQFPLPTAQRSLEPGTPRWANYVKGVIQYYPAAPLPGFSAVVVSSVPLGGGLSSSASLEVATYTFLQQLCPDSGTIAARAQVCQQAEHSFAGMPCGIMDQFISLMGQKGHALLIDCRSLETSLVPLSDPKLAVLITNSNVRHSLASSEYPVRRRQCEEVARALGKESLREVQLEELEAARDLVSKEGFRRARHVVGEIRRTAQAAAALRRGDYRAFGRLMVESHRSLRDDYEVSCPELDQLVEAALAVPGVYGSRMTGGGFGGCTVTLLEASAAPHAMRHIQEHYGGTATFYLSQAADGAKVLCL
Chain of ATPase family AAA domain-containing protein 5 (Homo sapiens) (Q96QE3 whole entry, looked up, the tested form may be a part): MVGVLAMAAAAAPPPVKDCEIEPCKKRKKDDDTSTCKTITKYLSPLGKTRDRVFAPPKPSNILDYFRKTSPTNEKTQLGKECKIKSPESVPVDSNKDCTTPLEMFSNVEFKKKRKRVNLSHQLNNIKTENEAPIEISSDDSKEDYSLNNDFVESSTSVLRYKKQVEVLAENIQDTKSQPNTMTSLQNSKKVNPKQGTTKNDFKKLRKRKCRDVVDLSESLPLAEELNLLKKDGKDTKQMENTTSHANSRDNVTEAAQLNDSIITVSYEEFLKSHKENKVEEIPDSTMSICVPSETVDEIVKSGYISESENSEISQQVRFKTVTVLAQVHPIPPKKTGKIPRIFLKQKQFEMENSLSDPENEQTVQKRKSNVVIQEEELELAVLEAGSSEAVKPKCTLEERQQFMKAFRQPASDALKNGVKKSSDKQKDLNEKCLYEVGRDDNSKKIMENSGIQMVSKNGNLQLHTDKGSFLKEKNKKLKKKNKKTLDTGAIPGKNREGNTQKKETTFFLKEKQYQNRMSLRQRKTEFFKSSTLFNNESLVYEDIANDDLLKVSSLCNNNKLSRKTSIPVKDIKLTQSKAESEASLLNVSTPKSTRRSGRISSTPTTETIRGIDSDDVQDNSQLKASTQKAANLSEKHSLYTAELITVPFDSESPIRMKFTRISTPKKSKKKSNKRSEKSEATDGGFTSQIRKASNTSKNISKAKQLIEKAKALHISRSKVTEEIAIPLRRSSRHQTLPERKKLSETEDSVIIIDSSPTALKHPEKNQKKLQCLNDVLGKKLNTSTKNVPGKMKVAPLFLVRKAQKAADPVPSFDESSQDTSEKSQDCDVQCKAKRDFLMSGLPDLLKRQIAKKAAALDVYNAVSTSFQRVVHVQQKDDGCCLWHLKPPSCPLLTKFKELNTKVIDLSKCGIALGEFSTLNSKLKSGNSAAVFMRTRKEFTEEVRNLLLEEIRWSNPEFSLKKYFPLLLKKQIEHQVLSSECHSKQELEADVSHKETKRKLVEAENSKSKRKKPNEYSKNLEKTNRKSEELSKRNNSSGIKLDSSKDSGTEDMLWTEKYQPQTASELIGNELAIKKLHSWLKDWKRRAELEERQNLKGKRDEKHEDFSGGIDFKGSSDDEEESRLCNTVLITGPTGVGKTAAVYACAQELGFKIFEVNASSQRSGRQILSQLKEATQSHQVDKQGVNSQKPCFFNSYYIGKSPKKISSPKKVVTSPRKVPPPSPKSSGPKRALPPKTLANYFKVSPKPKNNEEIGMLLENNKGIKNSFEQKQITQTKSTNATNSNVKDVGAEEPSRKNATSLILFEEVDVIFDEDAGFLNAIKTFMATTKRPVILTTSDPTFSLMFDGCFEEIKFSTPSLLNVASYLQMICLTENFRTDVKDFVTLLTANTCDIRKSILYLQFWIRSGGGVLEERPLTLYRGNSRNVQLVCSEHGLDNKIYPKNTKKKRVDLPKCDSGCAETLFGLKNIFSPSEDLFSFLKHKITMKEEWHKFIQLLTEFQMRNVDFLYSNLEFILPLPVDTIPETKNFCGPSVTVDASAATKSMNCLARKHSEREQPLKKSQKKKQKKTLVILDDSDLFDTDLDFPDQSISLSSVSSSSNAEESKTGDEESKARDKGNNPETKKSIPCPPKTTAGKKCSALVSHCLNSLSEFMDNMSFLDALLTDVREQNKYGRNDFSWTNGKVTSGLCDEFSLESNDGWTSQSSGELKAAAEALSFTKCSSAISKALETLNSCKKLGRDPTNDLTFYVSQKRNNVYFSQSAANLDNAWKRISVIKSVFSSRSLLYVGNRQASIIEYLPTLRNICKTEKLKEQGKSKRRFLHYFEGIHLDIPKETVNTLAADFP
Chain of Peptidyl-prolyl cis-trans isomerase NIMA-interacting 1 (Homo sapiens) (Q13526 whole entry, looked up): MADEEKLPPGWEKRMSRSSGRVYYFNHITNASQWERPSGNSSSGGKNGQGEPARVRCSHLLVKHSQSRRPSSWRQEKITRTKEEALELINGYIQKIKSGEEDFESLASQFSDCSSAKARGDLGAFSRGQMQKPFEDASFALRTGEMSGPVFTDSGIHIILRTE

For `S=C(Nc1ccccc1)Nc1nccs1`, the call in test [1], in test [5], in [6], in [7], in test [10] and in [14] was inactive. In addition, the molecule was called inactive in test [15], in test [16] and in [17]. In addition, the figures for the Potency in test [2] and in [13] were 20.6 µM (active) and 11.2 µM (active), respectively. Further, the Potency result in [3], in test [8], in test [9], in test [11], in [12] and in test [18] was “inactive” in each case. Moreover, the activation in [4] is 1.31% (inactive). In [5], the viability change was -0.228%.
